Source: ChEMBL document CHEMBL3988442, “University of Dundee, Small-Polar-MMV Screening Library” (2021)

Target: AMP-activated protein kinase, AMPK (Homo sapiens) (UniProt P54646+O43741+P54619+Q9UGJ0+Q9Y478+Q13131+Q9UGI9)
Assay: AMP-dependent Kinase enzyme assay. An in vitro enzyme assay that detects ADP turnover that is directly proportional to AMPK activity. This uses naive AMPK that is activated during the assay with MK-8722
Format: functional
Set-up: scale not given: direction of the effect not stated beside the values
Conditions: 30 µM

Compound | Percent Effect [%]
O=C(c1coc(COc2ccccc2F)n1)N1CCC[C@H]1CO | 8.7
Cc1ccc2ncccc2c1CN1CC[C@H](N(C)C)[C@H](CCC(=O)O)C1 | -2.6
Cc1ccc2c(c1)cc(CN1CC[C@](C)(O)[C@H](C)C1)n2C | 9.89
Cc1ccc(OCc2occc2C(=O)N2CCCCC(N)C2)cc1 (centres undefined) | 5.88
COc1ccc2nc(CNC(=O)C3CC4(CCNCC4)CN3C)[nH]c2c1 (centres undefined) | -3.99
N#CC1(NC(=O)c2c(F)ccc(OC(F)F)c2F)CCOCC1 | -2.32
Cc1ccc(CNC(=O)c2ccc(=O)n(C)n2)c(OCC2CC2)c1 | 14.4
CN(Cc1nc(C(C)(C)C)no1)C1CCS(=O)(=O)C1 (centres undefined) | 2.12
O=C(NC1CCCC1)N1C[C@H]2CN(c3ccncc3)C[C@@]2(C(=O)O)C1 | 9.08
COc1ccc(CN2CC(n3cccn3)C2)cc1F | -6.94
O=C(NC1CCOCC1)c1cccc(C2CCCNC2)c1 (centres undefined) | 2.1
O=S(=O)(NCCCn1cncn1)c1ccc2c(c1)OCCCO2 | 10.2
CN(Cc1cscn1)Cc1cc2c(cc1Br)OCO2 | -7.36
Cn1nccc1-c1cncc(C2CCCN(S(C)(=O)=O)C2)n1 (centres undefined) | 22.7
CN1C[C@H](c2ccccc2)[C@H]2CN(C(=O)Cc3ccc(O)cc3)CC[C@H]21 | 4.46
Fc1cccc(CN2CCC[C@@H](Cn3nnc(-c4ccccn4)n3)C2)c1 | 10.2
Cc1ccc(-c2cc(CN(CC(N)=O)CC(C)C)on2)cc1 | -6.41
COc1ccc(-c2cc(C3CCCCCN3S(C)(=O)=O)on2)cc1 (centres undefined) | 7.05
Cc1cc(N(C)CC2COc3ccccc3O2)nc(N)n1 (centres undefined) | 2.34
Cc1ccc(CNC(=O)NCc2nccn2C)c(OC(C)(C)C)c1 | 11.3

Compound | Percent Effect [%]
Cc1nn(C)c2nc(N(Cc3nccs3)C3CC3)sc12 | 1.18
CC(C)C[C@@H](N)C(=O)N(C)Cc1csc(C(C)C)n1 | -10.4
O=C(O)[C@H]1C[C@@H](C(=O)NCc2ccncc2)CN(Cc2ccccc2)C1 | -3
CN(Cc1ccc2c(c1)OCCO2)c1ncc(S(N)(=O)=O)s1 | -1.85
c1csc(CN2CCCN(c3ccc(Cn4ccnc4)cn3)CC2)c1 | -2.96
COc1ccc(Cn2c(Cc3c(C)n[nH]c3C)n[nH]c2=O)cc1 | -5.3
Cc1cccc(C)c1Nc1noc2c1CN(C(=O)c1cn(C)cn1)CC2 | 17.2
CS(=O)(=O)c1ccc(-c2cc(C3CC3)c(C#N)c(N)n2)cc1 | 12.5
CCCc1nnc(N2CCC(N3CCCC3)CC2)o1 | -4.2
c1csc(N2CCCN(c3ncnc4sccc34)CC2)n1 | 21.9
CCCS(=O)(=O)CC(=O)Nc1ccsc1 | -1.52
CCC(=O)N1CCOC(c2cc(Nc3nncs3)cc(C)n2)C1 (centres undefined) | 23
CS(=O)(=O)NCc1cccc(COC2CCCCC2)c1 | 4.87
CCC(=O)N(c1ccc(C(=O)OC)cc1C)C(C)C | -4.13
COc1ccc(CN(C)C(=O)CN2CC(n3cc(C)cn3)C2)cc1F | -3.71
Cc1nccn1CC1CCCN(C(=O)Cc2ccsc2)C1 (centres undefined) | 0.964
CCn1cnnc1CNS(=O)(=O)N1CCCC1c1ccco1 (centres undefined) | -5.92
Cc1cc(C)c2[nH]c(C(=O)NCCN3CCNC3=O)c(C)c2c1 | 11.1
CCc1nnc(Nc2cc(C)nc(C3CN(C(=O)C(C)C)CCO3)c2)s1 (centres undefined) | -1.78
